The panel holds about 83,000 compounds, 20% with a hit somewhere; the sample as a whole holds those more often.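 Cells were grown in 96-well plates and exposed to the test compound at a single concentration for 48 hours; results are reported as percent growth, with values below 10 considered active.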 Values without a mark were called inactive. Calls of active or inactive are those of the source.
What was measured:
Test in all cases: NCI-60 one-dose screen, 48 h (100 = growth as untreated, 0 = no growth, -100 = all killed)
Settings in all cases: 10 µM
K-562 leukemia = system: K-562 leukemia
MALME-3M melanoma = system: MALME-3M melanoma
MDA-MB-231 breast = system: MDA-MB-231 breast
RXF 393 renal = system: RXF 393 renal
SF-268 CNS = system: SF-268 CNS
SF-295 CNS = system: SF-295 CNS
SF-539 CNS = system: SF-539 CNS
UACC-257 melanoma = system: UACC-257 melanoma
M14 melanoma = system: M14 melanoma
HCT-15 colon = system: HCT-15 colon
HT29 colon = system: HT29 colon
SNB-75 CNS = system: SNB-75 CNS
SNB-19 CNS = system: SNB-19 CNS
U251 CNS = system: U251 CNS
PC-3 prostate = system: PC-3 prostate
SK-MEL-5 melanoma = system: SK-MEL-5 melanoma
LOX IMVI melanoma = system: LOX IMVI melanoma
SK-MEL-28 melanoma = system: SK-MEL-28 melanoma
SK-MEL-2 melanoma = system: SK-MEL-2 melanoma
UACC-62 melanoma = system: UACC-62 melanoma

SMILES	growth (K-562 leukemia)	growth (MALME-3M melanoma)	growth (MDA-MB-231 breast)	growth (RXF 393 renal)	growth (SF-268 CNS)	growth (SF-295 CNS)	growth (SF-539 CNS)	growth (UACC-257 melanoma)	growth (M14 melanoma)	growth (HCT-15 colon)	growth (HT29 colon)	growth (SNB-75 CNS)	growth (SNB-19 CNS)	growth (U251 CNS)	growth (PC-3 prostate)	growth (SK-MEL-5 melanoma)	growth (LOX IMVI melanoma)	growth (SK-MEL-28 melanoma)	growth (SK-MEL-2 melanoma)	growth (UACC-62 melanoma)
CN(C)N=Nc1nn(C(=O)Nc2ccc(Cc3ccccc3)cc2)c2ccccc12	18.4%	53.8%	58.2%	94.8%	63.5%	9.64% (active)	4.93% (active)	29.3%	20.4%	36.2%	41%	101%	64%	67.9%	29.5%	-37.5% (active)	1.48% (active)	43.2%	58.4%	–
N#Cc1c(C#N)c(SSc2c(C#N)c(C#N)c(N)n2-c2ccccc2)n(-c2ccccc2)c1N	-17.7% (active)	95.1%	100%	98.8%	112%	115%	103%	103%	115%	102%	101%	71.7%	103%	114%	49%	96.7%	96.4%	–	98.5%	94.8%
Cc1ccc(NC(=O)NC2CCCCC2)cc1	98%	108%	115%	102%	108%	105%	102%	80.6%	107%	96.3%	101%	107%	102%	99.7%	104%	100%	96.3%	104%	92%	–
CN1CC[C@@H](c2c(O)cc(O)c3c(=O)cc(-c4ccccc4Cl)oc23)[C@@H](O)C1	-23.8% (active)	-68.9% (active)	13.4%	12.4%	9.12% (active)	7.54% (active)	-31.3% (active)	15.5%	-58.9% (active)	-26.7% (active)	-7.65% (active)	-71.9% (active)	13.6%	8.62% (active)	-48.9% (active)	-38.5% (active)	5.25% (active)	–	-40.7% (active)	–
CCCCCCCNc1nc(C=O)ncc1-c1ccc(C(F)(F)F)cc1	89.4%	86.8%	117%	97%	98.8%	103%	107%	107%	102%	97.6%	86.8%	97%	91.1%	–	79.8%	97.6%	90.7%	104%	–	116%
CC(=O)CSC(C)=O	106%	89.6%	99.7%	109%	105%	91.8%	95.2%	100%	103%	103%	105%	84.3%	100%	98%	86.6%	98.9%	101%	95.6%	116%	–
C[C@@H]1C=C2C(=O)O[C@@H]3CC[C@H](C1)[C@]23O	27.5%	93.2%	89%	9.76% (active)	93.3%	114%	90.8%	46.8%	80.2%	62.5%	73.8%	69.3%	105%	87.6%	87.2%	92.8%	55.1%	88.1%	97.3%	–
C#Cc1ccc(-n2c(/C=C/c3ccc4ccccc4c3)nc3ncccc3c2=O)cc1	6.94% (active)	39.5%	42.1%	-21.4% (active)	37.8%	19.6%	70.5%	13%	1.76% (active)	25.4%	0.964% (active)	47.3%	75.3%	43.2%	13.7%	-90.3% (active)	-39% (active)	58.8%	-33.2% (active)	–

Reference: PubChem BioAssay (NCI)
